Experimental findings from PubChem BioAssay (NCATS) are described below.

Results filed as inconclusive are left out. Calls of active or inactive are those of the source. Unless noted, calls come from the whole dose curve; as a rule, active = well fitted curve in the direction sought with a large enough effect; inconclusive = small, poorly fitted or top-dose-only effect, or another doubt; inactive = no such curve, though single readings can be large; an effect the other way counts as inactive or inconclusive.

Chain of Pyruvate kinase PKM (Homo sapiens) (P14618 whole entry, looked up): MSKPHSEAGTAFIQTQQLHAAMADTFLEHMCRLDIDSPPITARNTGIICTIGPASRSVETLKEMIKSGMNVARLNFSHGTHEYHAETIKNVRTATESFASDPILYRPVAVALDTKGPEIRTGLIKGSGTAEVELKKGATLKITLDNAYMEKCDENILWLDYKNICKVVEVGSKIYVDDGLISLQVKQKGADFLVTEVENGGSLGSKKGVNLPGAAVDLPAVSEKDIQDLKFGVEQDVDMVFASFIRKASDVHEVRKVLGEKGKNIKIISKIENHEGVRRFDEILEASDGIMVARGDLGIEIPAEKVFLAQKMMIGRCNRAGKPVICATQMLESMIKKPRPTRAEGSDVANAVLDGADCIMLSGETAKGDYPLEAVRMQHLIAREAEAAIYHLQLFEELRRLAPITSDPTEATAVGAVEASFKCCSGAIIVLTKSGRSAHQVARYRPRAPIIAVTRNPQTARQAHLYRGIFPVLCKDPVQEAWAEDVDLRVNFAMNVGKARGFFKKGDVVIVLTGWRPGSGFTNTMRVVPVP

The first test concerns the target Pyruvate kinase PKM (Homo sapiens) (UniProt P14618). Put plainly: qHTS Assay for Activators of Human Muscle Pyruvate Kinase (AID 954; active = well fitted curve in the direction sought with a large enough effect, not every such curve was filed as active;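 note: 0% = uninhibited enzyme and -100% = no enzyme or full thiadiazolimine inhibition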). The conditions noted are these: purified human muscle pyruvate kinase, luciferase-coupled luminescence, 1 h; series mostly up to 57.5 µM; activity change, negative = inhibition: at the top concentration. A digest of the protocol: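 Luminescence from a luciferase ATP-detection/stop reagent reported PKM2 activity. Reactions contained 0.1 nM purified human enzyme, 0.5 mM PEP, 0.1 mM ADP and 7 mM MgCl2 at pH 7.2, run 1 h at RT.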
Background: qHTS replaces the single test concentration by a dilution series.
As to `O=[N+]([O-])c1ccc(-c2nc(-c3ccc(F)cc3)c(-c3ccncc3)[nH]2)cc1`, the “activity change, negative = inhibition” value is -10% (inactive).

As to `Cn1cnc2c(NCc3ccccc3)nc(NCCO)nc21`, the “activity change, negative = inhibition” value was -6.05% (inactive).

Regarding `COc1ccccc1N1CCN(CCN2C(=O)CC3(CCCC3)CC2=O)CC1`, the “activity change, negative = inhibition” value was -27% (inactive).

Turning to `CN(C)c1cc2c(Nc3ccc4c(cnn4Cc4ccccc4)c3)ncnc2cn1`, the “activity change, negative = inhibition” value is -4.21% (inactive).

In the case of `Brc1ccc([C@H]2CN3CCSC3=N2)cc1`, the “activity change, negative = inhibition” value was -38% (inactive).

As for `NC(N)=NCCCCN=C(N)N`, the “activity change, negative = inhibition” value is -10.8% (inactive).

In the case of `C[N+](C)(C)CCO`, the “activity change, negative = inhibition” value was -10.9% (inactive).

Regarding `O=C1NC(c2cccc([N+](=O)[O-])c2)=CCN1c1ccccc1O`, the “activity change, negative = inhibition” value is -12.1% (inactive).

With `CC(C)N(CCC(=O)c1ccc2ccccc2c1)Cc1ccccc1`, the “activity change, negative = inhibition” value is 8.53% (inactive).

Tested on in the next test: not listed separately
The test is described as follows: MultiTox-Fluor Cytotoxicity Assay - LYMP1-002 - Live Cells (AID 955). For viability change, negative = cytotoxic: % is set by controls: 0 for no effect and ±100 for the full control effect.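 Note: cells exposed to compound for 16 hours.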 Note: potency is the fitted concentration of half-maximal effect. The conditions noted are these: LYMP1-002 lymphoblastoid live-cell protease fluorescence viability; series mostly up to 46.1 µM; viability change, negative = cytotoxic: at the top concentration. A digest of the protocol:
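Cytotoxicity in the human lymphoblastoid line LYMP1-002 is measured as loss of live-cell protease activity after 16 h treatment in complete culture medium. AC50 is derived from Hill-equation fits of qHTS concentration-response data.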
`O=C(NO)c1ccccc1`: the “viability change, negative = cytotoxic” value was 6.16% (inactive).

For `CC(=O)OC/C=C(C)/C=C/C=C(C)/C=C/C1=C(C)CCCC1(C)C`, the “viability change, negative = cytotoxic” value is -5.27% (inactive).

As for `Cc1cc(C(C)(C)C)c(O)c(C(C)(C)C)c1`, the “viability change, negative = cytotoxic” value is 0.0075% (inactive).

In the case of `c1ccc2occc2c1`, the “viability change, negative = cytotoxic” value was 2.35% (inactive).

Take `Nc1c2ccccc2nc2ccccc12`: the “viability change, negative = cytotoxic” value was 6.58% (inactive).

For `CCCC(=O)c1cc(O)c(O)cc1O`, the “viability change, negative = cytotoxic” value was -0.338% (inactive).

Turning to `COc1cc(C=O)ccc1O`, the “viability change, negative = cytotoxic” value is 6.14% (inactive).

Turning to `Cc1ccc(O)cc1`, the “viability change, negative = cytotoxic” value is 2.98% (inactive).

`O=C(c1ccccc1)c1ccccc1`: the “viability change, negative = cytotoxic” value was -1.16% (inactive).

Take `Oc1ccccc1`: the “viability change, negative = cytotoxic” value is -2.83% (inactive).

For `OCc1c[nH]c2ccccc12`, the “viability change, negative = cytotoxic” value was 8.09% (inactive).

As to `O=C(Oc1ccccc1)c1ccccc1O`, the “viability change, negative = cytotoxic” value is -2.76% (inactive).

For `CCCCC(CC)COC(=O)c1ccccc1C(=O)O` (configuration not stated), the “viability change, negative = cytotoxic” value is 1.78% (inactive).

Turning to `Nc1ccc(O)cc1`, the Potency is 25.1 µM (active).

For the molecule `C1=CC2C3C=CC(C3)C2C1` (configuration not stated), the “viability change, negative = cytotoxic” value was -8.18% (inactive).

Take `Brc1ccccc1-c1ccccc1`: the “viability change, negative = cytotoxic” value is 1.49% (inactive).

As to `Nc1cccc2c(N)cccc12`, the “viability change, negative = cytotoxic” value was -13.8% (inactive).

Regarding `CC(C)(c1ccc(O)cc1)c1ccc(O)cc1`, the Potency entry is “inactive”.

With `CC(C)(C)c1ccc(O)c(O)c1`, the “viability change, negative = cytotoxic” value is -0.35% (inactive).

With `CCCCCCCCCCCCCCCC[n+]1ccccc1`, the Potency is 12.6 µM (active).

For `CC(C)C(C)(C)C(C)(C)C(C)(C)S`, the “viability change, negative = cytotoxic” value is 11.7% (inactive).

Tested on in a further test: not listed separately
The test is described as follows: MultiTox-Fluor Cytotoxicity Assay - LYMP1-002 - Dead Cells (AID 960).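 For cytotoxicity (dead cells): cells exposed to compound for 16 h at 37 °C; 0% = DMSO and 100% = tetraoctylammonium bromide.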 Note: nearly all actives have a fitted effect of over 60% in size. Note: potency is the fitted concentration of half-maximal effect. The conditions noted are these: LYMP1-002 lymphoblastoid cells, dead-cell protease fluorescence; series mostly up to 46.1 µM; cytotoxicity (dead cells): at the top concentration. In outline:
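Acute cytotoxicity in a human lymphoblastoid line is scored as rising dead-cell protease signal after 16 hr exposure at 37 C, measured fluorometrically (485/520).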
For `O=C(NO)c1ccccc1`, the “cytotoxicity (dead cells)” value is -10.3% (inactive).

Take `CC(=O)OC/C=C(C)/C=C/C=C(C)/C=C/C1=C(C)CCCC1(C)C`: the “cytotoxicity (dead cells)” value is 27.6% (inactive).

With `c1ccc2occc2c1`, the “cytotoxicity (dead cells)” value is 10.5% (inactive).

Regarding `Nc1c2ccccc2nc2ccccc12`, the Potency was 7.94 µM (active).

As to `CCCC(=O)c1cc(O)c(O)cc1O`, the “cytotoxicity (dead cells)” value is -3.23% (inactive).

Regarding `COc1cc(C=O)ccc1O`, the “cytotoxicity (dead cells)” value is 6.16% (inactive).

In the case of `O=C(c1ccccc1)c1ccccc1`, the “cytotoxicity (dead cells)” value is 5.47% (inactive).

On to `Oc1ccccc1`, for which the “cytotoxicity (dead cells)” value was -3.73% (inactive).

Take `OCc1c[nH]c2ccccc12`: the “cytotoxicity (dead cells)” value is 7.7% (inactive).

Regarding `O=C(Oc1ccccc1)c1ccccc1O`, the “cytotoxicity (dead cells)” value was 5.69% (inactive).

Take `CCCCC(CC)COC(=O)c1ccccc1C(=O)O` (configuration not stated): the “cytotoxicity (dead cells)” value was 2.6% (inactive).

In the case of `Nc1ccc(O)cc1`, the Potency is 31.6 µM (active).

For the molecule `C1=CC2C3C=CC(C3)C2C1` (configuration not stated), the “cytotoxicity (dead cells)” value is -18.2% (inactive).

As for `Brc1ccccc1-c1ccccc1`, the “cytotoxicity (dead cells)” value is 2.11% (inactive).

On to `Nc1cccc2c(N)cccc12`, for which the “cytotoxicity (dead cells)” value is -15.1% (inactive).

`CC(C)(c1ccc(O)cc1)c1ccc(O)cc1`: the Potency result is “inactive”.

Turning to `CC(C)(C)c1ccc(O)c(O)c1`, the “cytotoxicity (dead cells)” value is 23.4% (inactive).

For the molecule `CCCCCCCCCCCCCCCC[n+]1ccccc1`, the Potency was 10 µM (active).

Tested on in the next test: not listed separately
The test is described as follows: MultiTox-Fluor Cytotoxicity Assay - LYMP1-003 - Dead Cells (AID 961).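 For cytotoxicity (dead cells): 0% = DMSO and 100% = tetraoctylammonium bromide.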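 Note: cells exposed to compound for 16 h at 37 °C; nearly all actives have a fitted effect of over 70% in size.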 Note: potency is the fitted concentration of half-maximal effect. Particulars: LYMP1-003 lymphoblastoid cells, dead-cell protease fluorescence; series mostly up to 92.2 µM; cytotoxicity (dead cells): at the top concentration. In outline: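 Human lymphoblastoid LYMP1-003 cells (2500/well) were treated with compounds for 16 hr at 37 C in complete medium. Dead-cell protease release was read by bis-AAF-R110 fluorescence (Ex/Em 485/520). AC50 came from Hill fits, normalized to DMSO and 15 uM tetraoctylammonium bromide.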
Take `O=C(NO)c1ccccc1`: the “cytotoxicity (dead cells)” value is -14.2% (inactive).

With `CC(=O)OC/C=C(C)/C=C/C=C(C)/C=C/C1=C(C)CCCC1(C)C`, the “cytotoxicity (dead cells)” value is 15% (inactive).

As to `Cc1cc(C(C)(C)C)c(O)c(C(C)(C)C)c1`, the “cytotoxicity (dead cells)” value is 1.48% (inactive).

In the case of `c1ccc2occc2c1`, the “cytotoxicity (dead cells)” value is -5.81% (inactive).

As for `Nc1c2ccccc2nc2ccccc12`, the Potency was 15.8 µM (active).

`CCCC(=O)c1cc(O)c(O)cc1O`: the “cytotoxicity (dead cells)” value was -34.6% (inactive).

As to `COc1cc(C=O)ccc1O`, the “cytotoxicity (dead cells)” value is -11.7% (inactive).

With `Cc1ccc(O)cc1`, the “cytotoxicity (dead cells)” value was -0.864% (inactive).

Consider `O=C(c1ccccc1)c1ccccc1`, for which the “cytotoxicity (dead cells)” value was -11.4% (inactive).

For the molecule `Oc1ccccc1`, the “cytotoxicity (dead cells)” value is -6.38% (inactive).

`OCc1c[nH]c2ccccc12`: the “cytotoxicity (dead cells)” value is -12.8% (inactive).

Take `O=C(Oc1ccccc1)c1ccccc1O`: the “cytotoxicity (dead cells)” value was 15.7% (inactive).

On to `CCCCC(CC)COC(=O)c1ccccc1C(=O)O` (configuration not stated), for which the “cytotoxicity (dead cells)” value is -14.9% (inactive).

For the molecule `Nc1ccc(O)cc1`, the Potency was 50.1 µM (active).

As for `C1=CC2C3C=CC(C3)C2C1` (configuration not stated), the “cytotoxicity (dead cells)” value is -13.1% (inactive).

`Brc1ccccc1-c1ccccc1`: the “cytotoxicity (dead cells)” value was -10.4% (inactive).

For `Nc1cccc2c(N)cccc12`, the “cytotoxicity (dead cells)” value was -6.29% (inactive).

Consider `CC(C)(c1ccc(O)cc1)c1ccc(O)cc1`, for which the Potency entry is “inactive”.

As to `CC(C)C(C)(C)C(C)(C)C(C)(C)S`, the “cytotoxicity (dead cells)” value was -13% (inactive).

Tested on in the next test: not listed separately
The test is described as follows: MultiTox-Fluor Cytotoxicity Assay - LYMP1-003 - Live Cells (AID 962).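 For activity change, negative = fewer live cells: 0% = DMSO only and full loss = 92 µM tetraoctylammonium bromide; cytotoxic hits lower the live-cell protease signal.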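 Note: cells exposed to compound for 16 hours at 37 °C.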 Note: potency is the fitted concentration of half-maximal effect. Particulars: LYMP1-003 lymphoblastoid cells, MultiTox-Fluor live-cell protease fluorescence; series mostly up to 92.2 µM; activity change, negative = fewer live cells: at the top concentration. A digest of the protocol:
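Cells plated at 2500 per well and incubated 5 hr; compounds added and incubated 16 hr at 37 C; MultiTox-Fluor reagent added for 60 min at room temperature; fluorescence of liberated AFC measured at 405/510 nm.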
For the molecule `O=C(NO)c1ccccc1`, the “activity change, negative = fewer live cells” value was -8.97% (inactive).

On to `CC(=O)OC/C=C(C)/C=C/C=C(C)/C=C/C1=C(C)CCCC1(C)C`, for which the “activity change, negative = fewer live cells” value is -11% (inactive).

On to `Cc1cc(C(C)(C)C)c(O)c(C(C)(C)C)c1`, for which the “activity change, negative = fewer live cells” value was -3.19% (inactive).

In the case of `c1ccc2occc2c1`, the “activity change, negative = fewer live cells” value was 3.85% (inactive).

For the molecule `Nc1c2ccccc2nc2ccccc12`, the “activity change, negative = fewer live cells” value is -7.82% (inactive).

Take `CCCC(=O)c1cc(O)c(O)cc1O`: the “activity change, negative = fewer live cells” value is -0.333% (inactive).

Consider `COc1cc(C=O)ccc1O`, for which the “activity change, negative = fewer live cells” value was -4.58% (inactive).

As to `Cc1ccc(O)cc1`, the “activity change, negative = fewer live cells” value was -2.53% (inactive).

With `O=C(c1ccccc1)c1ccccc1`, the “activity change, negative = fewer live cells” value was -2.38% (inactive).

Regarding `Oc1ccccc1`, the “activity change, negative = fewer live cells” value is -4.15% (inactive).

Consider `OCc1c[nH]c2ccccc12`, for which the “activity change, negative = fewer live cells” value is -8.62% (inactive).

`O=C(Oc1ccccc1)c1ccccc1O`: the “activity change, negative = fewer live cells” value is 2.63% (inactive).

Take `CCCCC(CC)COC(=O)c1ccccc1C(=O)O` (configuration not stated): the “activity change, negative = fewer live cells” value was -5.96% (inactive).

For the molecule `C1=CC2C3C=CC(C3)C2C1` (configuration not stated), the “activity change, negative = fewer live cells” value is -0.0946% (inactive).

For the molecule `Brc1ccccc1-c1ccccc1`, the “activity change, negative = fewer live cells” value was -10.4% (inactive).

As to `Nc1cccc2c(N)cccc12`, the “activity change, negative = fewer live cells” value is -26.9% (inactive).

For `CC(C)(c1ccc(O)cc1)c1ccc(O)cc1`, the Potency entry was “inactive”.

Regarding `CC(C)(C)c1ccc(O)c(O)c1`, the “activity change, negative = fewer live cells” value was -37.3% (inactive).

Take `CCCCCCCCCCCCCCCC[n+]1ccccc1`: the Potency was 31.6 µM (active).

Take `CC(C)C(C)(C)C(C)(C)C(C)(C)S`: the “activity change, negative = fewer live cells” value was -9.01% (inactive).
